Screens from PubChem BioAssay.
Gli-Sufu block: blocks Gli-Sufu signaling in a luciferase reporter; AID 588413; 340,000 tested, 0.74% active; inhibition, % at 5 µM; Sufu-KO-LIGHT fibroblasts, Gli luciferase reporter luminescence;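 active = inhibition above about 55%, limit read from the data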
Mdm2-MdmX inh: disrupts the human Mdm2-MdmX interaction. O15151+Q00987. inhibition, % at 8 µM. AID 485346. SaOS-2 split-luciferase Mdm2/MdmX complementation, luminescence. 330,000 tested, 3% active;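 active = inhibition of at least 50% at 8 µM in the primary screen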
Target sequence (O15151 whole entry, looked up): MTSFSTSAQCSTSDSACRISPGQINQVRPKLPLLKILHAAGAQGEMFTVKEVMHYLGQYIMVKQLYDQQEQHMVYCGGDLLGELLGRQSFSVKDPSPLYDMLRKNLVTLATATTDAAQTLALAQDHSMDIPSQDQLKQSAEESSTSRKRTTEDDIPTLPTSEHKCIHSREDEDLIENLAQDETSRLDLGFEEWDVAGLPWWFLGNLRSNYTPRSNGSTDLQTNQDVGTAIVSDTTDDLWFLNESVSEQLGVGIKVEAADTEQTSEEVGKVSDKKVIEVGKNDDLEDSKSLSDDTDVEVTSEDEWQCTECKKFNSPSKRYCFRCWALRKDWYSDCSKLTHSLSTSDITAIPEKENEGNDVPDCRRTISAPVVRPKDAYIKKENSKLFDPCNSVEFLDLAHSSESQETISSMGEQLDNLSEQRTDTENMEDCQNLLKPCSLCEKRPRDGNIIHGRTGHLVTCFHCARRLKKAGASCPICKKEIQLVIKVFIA
Target sequence (Q00987 whole entry, looked up): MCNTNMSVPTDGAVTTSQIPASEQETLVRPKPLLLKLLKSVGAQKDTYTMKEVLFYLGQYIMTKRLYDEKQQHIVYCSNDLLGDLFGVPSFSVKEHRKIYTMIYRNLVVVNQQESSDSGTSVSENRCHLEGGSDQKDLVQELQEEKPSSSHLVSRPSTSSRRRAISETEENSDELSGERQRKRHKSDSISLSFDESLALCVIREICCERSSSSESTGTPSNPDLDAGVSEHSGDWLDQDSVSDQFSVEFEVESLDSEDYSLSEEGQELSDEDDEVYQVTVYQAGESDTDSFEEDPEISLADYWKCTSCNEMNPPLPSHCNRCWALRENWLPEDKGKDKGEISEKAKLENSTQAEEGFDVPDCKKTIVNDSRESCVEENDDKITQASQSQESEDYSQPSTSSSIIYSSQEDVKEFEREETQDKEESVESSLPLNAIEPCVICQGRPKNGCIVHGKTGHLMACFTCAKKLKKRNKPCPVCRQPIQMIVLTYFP
Jurkat NFkB inh: lowers PMA/ionomycin-induced NF-kB signal in Jurkat cells; PMA/ionomycin-induced NF-kB luciferase reporter, luminescence; inhibition, % at 4 µM; 330,000 tested, 0.53% active; AID 435003; in the data active = inhibition above about 50%
CSC inhib: blocks cancer stem cells; cancer stem cell-like cells viability, luminescence; inhibition, % at 7.5 µM; 300,000 tested, 1.1% active; in the data active = inhibition above about 75%; inconclusive = no clear call, values can overlap the other calls; tested in HMLE shEcad cells
697 NFkB inh: inhibitors of the PMA/ionomycin-induced NF-kB reporter in 697 B cells; inhibition, % at 4 µM; 330,000 tested, 0.33% active; 697 B-cell NF-kB luciferase reporter, 16 h; in the data active = inhibition above about 35%
aSyn 5UTR inh: MLPCN primary screen, SNCA 5' untranslated region. alpha-synuclein 5'UTR reporter, inhibitor activity. inhibition, % (tested at 7.5 µM). 300,000 tested, 0.82% active; in the data active = inhibition above about 60%; inconclusive = no clear call, values can overlap the other calls;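 note: H4 neuroglioblastoma cells stably carrying SNCA 5'UTR luciferase fusion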
Jurkat NFkB conf: inhibitors of the PMA/ionomycin-induced NF-kB reporter in Jurkat cells, retest; shares compounds with Jurkat NFkB inh; Jurkat NF-kB luciferase, 16 h; inhibition, % at 4 µM; 2,700 tested, 27% active;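 active = inhibition reaching about 45% at 4 µM in either replicate, limit read from the data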
697 NFkB conf: lowers PMA/ionomycin-induced NF-kB signal in 697 B cells; inhibition, % at 4 µM; 2,000 tested, 35% active; 697 B-cell NF-kB luciferase, 16 h; shares compounds with 697 NFkB inh; in the data active = inhibition mostly above about 28%, no sharp cut-off; inactive = mostly below about 22%
A number is an active result; - = inactive; ? = inconclusive; . = no result given. The list is not random: actives were taken first. Their share in the collection is about 4.5%.

SMILES	Gli-Sufu block	Mdm2-MdmX inh	Jurkat NFkB inh	CSC inhib	697 NFkB inh	aSyn 5UTR inh	Jurkat NFkB conf	697 NFkB conf
COc1ccc(Br)cc1/C=N/NC(=O)c1ccc(COc2ccc3c(c2)CCC3)o1	-	-	-	.	-	-	.	.
NNc1nc(-c2ccccc2)nc2sc3c(c12)CCCC3	-	-	-	-	-	-	-	-
Cc1ccc(NC(=O)c2cnn(-c3ccccc3)c2C)cc1	-	-	-	-	-	-	-	-
COCCNC(=O)c1cc(-c2ccccc2C)nn1CC1CC(c2cccnc2)=NO1 (stereo not drawn)	-	-	-	.	-	.	.	.
COCCNC(=O)C1CC(c2ccccc2C(F)(F)F)=NO1 (stereo not drawn)	-	-	-	-	-	-	.	.
COc1ccc2nc(NC(=O)c3ccoc3C)sc2c1	-	-	-	-	-	-	-	-
CC(C)c1ccc2oc(-c3ccc(N)cc3)nc2c1	-	-	-	-	-	-	-	-
Cc1ccc(-c2nc3ccc([N+](=O)[O-])cc3[nH]2)cc1	-	-	-	-	-	-	-	-
COc1cc2c(cc1NS(=O)(=O)N1CCCCC1)oc1ccccc12	-	-	-	-	-	-	.	.
O=C(Cn1cnc2c(NCc3ccccc3)ncnc21)NCc1nc2ccccc2[nH]1	-	-	.	.	-	.	.	.
COCCN(Cc1nc(-c2ccc(-c3ccccc3)cc2)oc1C)C(C)C	-	-	-	-	-	-	.	-
Cc1ccsc1C(=O)Nc1nc2ccccc2[nH]1	-	-	-	-	-	-	-	.
CCCS(=O)(=O)N1CCC(C(=O)NCCCOCC)CC1	-	-	-	-	-	-	.	.
CCN(CC)S(=O)(=O)c1cccc(C(=O)Nc2ccc(S(=O)(=O)NC3=NCCCCC3)cc2)c1	-	-	-	-	-	-	.	.
CC(C)(C)c1ccc(C(=O)N2CCCCCC2=O)cc1	-	-	53.6	-	71.1	90.7	66.8	66.3
COc1ccc(/C=N/NC(=O)CCn2cnc(-c3ccccc3)c2-c2ccccc2)cc1OC	-	-	64	?	-	-	-	.
CSc1ccc(NC(=O)Nc2cc(C)ccn2)cc1	-	-	-	-	-	-	-	-
CCOC(=O)c1sc(NC(=O)c2cccs2)cc1C	-	-	-	-	-	-	-	.
Nc1c2c(nc3sc4c(c13)CCCC4)-c1ccccc1CC2	-	-	-	-	-	-	-	-
Cc1ccc2nc(NC(=O)CCCC(=O)O)sc2c1	-	-	55	-	71	102	69	76
CCOC(=O)C1CCN(C(=S)Nc2cccc(C)c2C)CC1	-	-	-	.	-	-	.	.
O=C(O)Cn1nnc(-c2ccc(OCc3ccccc3Cl)cc2)n1	-	-	-	-	-	-	.	.
N#Cc1ccccc1N/C=C/C(=O)c1ccc(Cl)cc1	-	-	-	-	-	-	.	-
CC(C)(C)CN1CCN(Cc2cccnc2)CC1CCO (stereo not drawn)	-	-	-	-	-	-	.	.
CN(C)S(=O)(=O)c1cccc(C(=O)Nc2ccc3c(c2)CCC3)c1	-	-	-	.	-	-	-	.
SMILES	Gli-Sufu block	Mdm2-MdmX inh	Jurkat NFkB inh	CSC inhib	697 NFkB inh	aSyn 5UTR inh	Jurkat NFkB conf	697 NFkB conf
Cc1csc(NC(=O)c2oc3ccccc3c2C)n1	-	-	-	-	-	-	-	.
Cc1ccnc(NC(=O)c2oc3ccccc3c2C)c1	-	-	-	-	-	-	-	.
Cc1ccc(-c2nc3cc(N)ccc3o2)cc1	-	-	-	-	-	-	-	-
Cc1ccsc1/C=N/NC(=O)Cc1cccn1C	-	-	-	-	-	-	.	.
Clc1ccc(-c2nc3nc4ccccc4nc3n2Cc2ccco2)cc1	-	-	-	-	-	.	.	-
O=C(N/N=C/c1cn(-c2ccccc2)nc1-c1cc2ccccc2o1)c1cccnc1	-	-	-	-	-	-	.	.
O=C(Nc1nc2c(s1)CCCC2)C1COc2ccccc2O1 (stereo not drawn)	-	-	-	-	-	-	-	-
Cc1onc(-c2ccc(Cl)cc2)c1-c1ccnn1S(=O)(=O)c1cccc(C(F)(F)F)c1	-	-	-	-	-	-	.	.
Fc1ccc(F)c(C2=NNC(=Nc3ccccc3F)SC2)c1	-	-	-	-	-	-	.	.
O=C(Nc1ccc2c(c1)CCC2)Nc1ccc(F)cc1F	-	-	-	-	-	-	-	.
CSc1nc(-c2ccccc2)nc(C(C)C)n1	-	-	-	-	-	.	.	.
Clc1cccc(Cl)c1/C=C/c1nc2ccccc2[nH]1	-	-	-	-	-	-	-	.
CCCCCCCCNc1ncnc2ccccc12	82	-	71	-	107	-	68	100
CCOc1ccc(-n2nc3cc(C)c(N)cc3n2)cc1	-	-	-	-	-	-	-	.
CCN1CCN(c2sc(S(C)(=O)=O)nc2S(=O)(=O)c2ccc(C)cc2)CC1	-	-	-	-	-	-	.	.
CC(C)(C)c1ccc(/C=N/Nc2ccc(C(=O)O)cc2)cc1	-	-	59.0	-	-	-	-	-
Fc1cccc(-c2cc3nc4c(c(NCc5ccco5)n3n2)CCCC4)c1	-	-	-	93	-	-	-	-
O=C(CSCc1ccccc1Cl)Nc1ccc2c(c1)OCCO2	-	-	-	-	-	-	-	.
CC(C)(C)c1ccc(NC(=O)c2ccsc2)cc1	-	-	-	-	-	-	-	-
O=C(Nc1nc(-c2ccc(F)c(F)c2)cs1)c1ccc(OCC2CCCO2)cc1 (stereo not drawn)	-	-	58	-	50	-	63	33
Cc1ccc(C2=NN(S(C)(=O)=O)C(c3ccc4c(c3)OCO4)C2)cc1 (stereo not drawn)	-	-	-	-	-	-	-	-
COC(=O)c1sc(-c2ccccc2)cc1NC(=O)c1cc(OC)cc(OC)c1	-	-	-	-	-	-	.	.
CCOC(=O)c1sc(NC(=O)c2sccc2C)cc1C	-	-	-	-	-	-	-	-
Cc1cc(C(=O)COC(=O)Cc2n[nH]c(=O)c3ccccc23)c(C)n1-c1ccc2c(c1)OCO2	-	-	-	-	-	-	.	.
COc1cccc(-c2cc(C(=O)Nc3cccc(O)c3)no2)c1	-	-	-	.	-	-	-	.
SMILES	Gli-Sufu block	Mdm2-MdmX inh	Jurkat NFkB inh	CSC inhib	697 NFkB inh	aSyn 5UTR inh	Jurkat NFkB conf	697 NFkB conf
COc1ccc(N/C=C/C(=O)c2ccccc2)cc1	-	-	-	-	-	-	.	-
Cc1ccccc1NC(=O)NCCc1c[nH]c2ccccc12	-	-	-	-	-	-	.	.
O=C(c1ccccc1)C(c1ccccc1)c1ccccc1	-	-	-	-	-	-	.	.
Cc1ccc(NC(=O)c2cnn(-c3ccccc3)c2C)c(C)c1	-	-	-	-	-	-	.	.
CC(=O)CSc1nc2cc3c(cc2cc1C#N)OCCO3	-	-	-	-	-	-	-	-
O=C(O)CSCC(=O)Nc1ccc(C2CCCCC2)cc1	-	-	63.2	-	90.2	108.1	77.6	83.2
O=c1oc2ccccc2cc1-c1nc2c(s1)CCCC2	-	-	-	-	-	?	-	-
Cc1ccc(OCc2ccc(Br)cc2)c([N+](=O)[O-])n1	.	-	-	-	-	-	-	.
COc1ccc(C(=O)Nc2ccc3ncccc3c2)cc1	-	-	-	-	-	-	.	-
COC(=O)c1cc(-c2ccc3c(c2)OCO3)nc2ccccc12	-	-	-	-	-	-	.	.
